Laboratory results from PubChem BioAssay AID463082 (The Scripps Research Institute Molecular Screening Center, 2010).
Among all 330,000 compounds or so, about 4,900 (1.5%) were called active.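 Rule for the calls: active = inhibition above the mean inhibition across the screen plus 3 SD (cut at about 25% in these data); inactive = the rest.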 The list comes from a sample in which actives are over-represented; it also holds similar structures and randomly drawn compounds.

molecular target: Platelet-activating factor acetylhydrolase (Homo sapiens) (UniProt Q13093); assay: pPAFAH enzyme inhibitors, primary screen, biochemical, fluorescence polarization, human (AID 463082); settings: recombinant pPAFAH, FP-rhodamine probe fluorescence polarization; at 3.39 µM; hits give high values;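 note: inhibitors block binding of the rhodamine activity-based probe so polarization drops; 0% = enzyme with DMSO and 100% = wells lacking pPAFAH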
Sequence (Q13093 whole entry, looked up): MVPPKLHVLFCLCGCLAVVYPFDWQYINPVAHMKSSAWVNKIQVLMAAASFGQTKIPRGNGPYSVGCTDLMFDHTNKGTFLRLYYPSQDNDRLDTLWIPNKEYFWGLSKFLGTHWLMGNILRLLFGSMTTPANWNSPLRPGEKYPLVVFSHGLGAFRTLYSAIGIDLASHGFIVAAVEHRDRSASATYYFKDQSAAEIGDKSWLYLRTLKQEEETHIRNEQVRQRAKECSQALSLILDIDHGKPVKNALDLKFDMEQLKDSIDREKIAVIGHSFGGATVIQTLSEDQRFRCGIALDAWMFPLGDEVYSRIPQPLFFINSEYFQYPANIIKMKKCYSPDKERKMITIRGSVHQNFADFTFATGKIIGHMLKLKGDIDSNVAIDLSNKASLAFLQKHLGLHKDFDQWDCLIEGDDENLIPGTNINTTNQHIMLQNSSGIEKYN

Compound	inhibition
CC(C)c1nc(CNC(=O)CC2C(=O)NCCN2Cc2cccc(F)c2F)cs1 (stereo not given)	3.46% (inactive)
O=C1N[C@H](Cc2c[nH]c3ccccc23)COC(=O)[C@H](Cc2ccc(F)cc2)C/C=C\C[C@H]1CC(=O)N(CCO)Cc1ccccc1	21.3% (inactive)
CC1(C)CC(=O)C/C(=N\NC(=O)c2cccs2)C1	1.45% (inactive)
CC(=O)N1CCN(C(=O)C2(NC(=O)Nc3ccc(C)cc3)CCCCC2)CC1	-3.87% (inactive)
COc1ccccc1C(=O)Nc1ccnn1C1CCN(C(=O)C(C)(C)C)CC1	-0.55% (inactive)
COC(=O)[C@]1(C)CCC[C@@]2(C)C3CC[C@]4(OC(C)=O)C[C@@]3(CCC21)CC4=NO (stereo not given in full)	-4.31% (inactive)
Cc1ccc(Nc2nc(CSc3nnnn3-c3ccccc3)cc(=O)[nH]2)cc1	27.2% (active)
COc1cnc(-c2ccccn2)nc1Oc1ccc(C(C)(C)C)cc1	3.59% (inactive)
C/C(=N\NC(=O)COc1ccc(C)cc1[N+](=O)[O-])c1ccc2c(c1)OCCO2	4.11% (inactive)
COCCN1C=C2C(=O)C(C)(OC(=O)C3CCCC3)C(=O)C=C2C=C1c1ccsc1 (stereo not given)	5.4% (inactive)
Oc1ccc(N=Nc2nccs2)c(O)c1	37.2% (active)
FC(F)(F)c1cccc(Cc2noc(CN3CCC(N4CCCCC4)CC3)n2)c1	-0.07% (inactive)
O=C(N/N=C/c1cc2c(cc1Br)OCO2)C1COc2ccccc2O1 (stereo not given)	8.36% (inactive)
CCOC(=O)C(CCOc1cccc(CC)c1)C(=O)OCC	5.98% (inactive)
CCCCOc1ccc(NC(=O)[C@@H]2CCCN2C(=O)C2CCN(S(=O)(=O)c3ccc(C)cc3)CC2)cc1	11.9% (inactive)
COc1ccccc1OCCNC(=O)C(CCSC)NC(=O)COc1ccccc1 (stereo not given)	1.04% (inactive)
CCCCn1c(N)c(N(CC)C(=O)c2ccccc2C(F)(F)F)c(=O)[nH]c1=O	-0.54% (inactive)
Cc1ccc(-c2ccnc3[nH]n(-c4ccccc4)c(=O)c23)cc1	2.79% (inactive)
CCOC(=O)CNC(=O)CSc1ncccc1-c1nc2ccccc2[nH]1	3.09% (inactive)
COc1ccc(/C=C/C(=O)N2CCCC2)cc1OC	0% (inactive)
COc1ccccc1-n1cn[nH]c1=S	6.13% (inactive)
CCCCCCCCCCCCCCCC(=O)OC/C=C(C)/C=C/C=C(C)/C=C/C1=C(C)CCCC1(C)C	25.7% (active)
Cc1cc(SCc2c(F)cccc2Cl)nc(=O)[nH]1	1.8% (inactive)
CC(=O)Nc1ccc(S(=O)(=O)Nc2ccc(N3CCCCC3)cc2)cc1	27.6% (active)
CN(C)C(=O)c1nc2ccc(Cl)cn2c1CN1CCN(c2ncccn2)CC1	-1.11% (inactive)
